Source: PubChem BioAssay AID1159580 (chemical genetic matrix, 2015)
In all, about 5,500 compounds went through this assay and about 2,000 (36%) were called active. About 18% were inconclusive and are not listed. Cut-off read from the data, not from the text of the source: active = normalized growth mostly below about 0.91 (no sharp cut-off); inconclusive = no clear call, values can overlap the other calls; inactive = mostly above about 0.92. The list shows a part of the results.

Experiment: chemical genetic growth profiling, strain panel (AID 1159580);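 note: tested at 20 µM; growth read once vehicle control cultures reached saturation at 30 °C; 1 = growth at the plate median or of vehicle wells; lower values mean less growth of the strain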
Details: S. cerevisiae deletion strains, growth OD

Measured: normalized growth

CCOc1ccc2c(c1)C(C)=CC(C)(C)N2
inactive: locus YAL013W, strain DEP1, active compounds read low 0.99 | locus YAL021C, strain ccr4, active compounds read low 0.99 | locus YAL026C, strain drs2, active compounds read low 0.983 | locus YAL030W, strain snc1, active compounds read low 0.996 | locus YBL061C, strain skt5, active compounds read low 0.988 | locus YBR009C, strain hhf1, active compounds read low 0.996 | locus YBR021W, strain FUR4, active compounds read low 0.983 | locus YBR023C, strain chs3, active compounds read low 0.994 | locus YBR171W, strain sec66, active compounds read low 0.982 | locus YBR229C, strain ROT2, active compounds read low 0.986 | locus YBR231C, strain swc5, active compounds read low 0.991 | locus YBR279W, strain paf1, active compounds read low 0.99 | locus YCL011C, strain gbp2, active compounds read low 0.989 | locus YCL016C, strain dcc1, active compounds read low 0.995 | locus YCL029C, strain bik1, active compounds read low 0.959 | locus YCL061C, strain MRC1, active compounds read low 0.994 | locus YCL069W, strain vba3, active compounds read low 0.987 | locus YCR088W, strain abp1, active compounds read low 0.983 | locus YDL005C, strain med2, active compounds read low 0.974 | locus YDL035C, strain GPR1, active compounds read low 1.01 | locus YDL040C, strain nat1, active compounds read low 0.987 | locus YDL074C, strain BRE1, active compounds read low 0.973 | locus YDL101C, strain DUN1, active compounds read low 0.976 | locus YDL134C, strain PPH21, active compounds read low 0.983 | locus YDL185W, strain tfp1, active compounds read low 0.977 | locus YDL192W, strain arf1, active compounds read low 0.984 | locus YDR001C, strain nth1, active compounds read low 0.986 | locus YDR069C, strain doa4, active compounds read low 0.995 | locus YDR101C, strain arx1, active compounds read low 0.984 | locus YDR137W, strain rgp1, active compounds read low 1.01 | locus YDR150W, strain NUM1, active compounds read low 0.993 | locus YDR159W, strain sac3, active compounds read low 0.989 | locus YDR162C, strain NBP2, active compounds read low 0.99 | locus YDR195W, strain ref2 0.98 | locus YDR297W, strain sur2, active compounds read low 0.989 | locus YDR318W, strain mcm21, active compounds read low 0.987 | locus YDR334W, strain swr1, active compounds read low 0.975 | locus YDR335W, strain msn5, active compounds read low 0.995 | locus YDR388W, active compounds read low 0.984 | locus YDR392W, strain spt3, active compounds read low 0.95 | locus YDR502C, strain sam2, active compounds read low 0.993 | locus YEL003W, strain gim4, active compounds read low 0.992 | locus YEL037C, strain rad23, active compounds read low 0.984 | locus YEL061C, strain CIN8 (second series), active compounds read low 0.99 | locus YEL061C, strain CIN8, active compounds read low 0.997 | locus YER015W, strain faa2, active compounds read low 0.99 | locus YER016W, strain bim1, active compounds read low 0.999 | locus YER110C, active compounds read low 0.979 | locus YER111C, strain swi4, active compounds read low 0.982 | locus YER155C, strain BEM2 (second series), active compounds read low 0.98 | locus YER155C, strain BEM2, active compounds read low 0.989 | locus YER167W, strain BCK2, active compounds read low 1 | locus YFR010W, strain ubp6, active compounds read low 0.977 | locus YGL078C, strain dbp3, active compounds read low 0.991 | locus YGL086W, strain mad1, active compounds read low 1 | locus YGL167C, strain pmr1, active compounds read low 0.978 | locus YGL173C, strain kem1, active compounds read low 0.98 | locus YGL227W, strain vid30, active compounds read low 0.98 | locus YGL240W, strain doc1, active compounds read low 0.985 | locus YGL248W, strain PDE1, active compounds read low 0.985 | locus YGL253W, strain hxk2, active compounds read low 0.984 | locus YGR078C, strain PAC10, active compounds read low 0.981 | locus YGR135W, strain pre9, active compounds read low 0.974 | locus YGR229C, strain SMI1, active compounds read low 1.01 | locus YGR252W, strain gcn5, active compounds read low 1.07 | locus YHR013C, strain ard1, active compounds read low 0.977 | locus YHR027C, strain rpn1, active compounds read low 0.979 | locus YHR030C, strain SLT2, active compounds read low 0.994 | locus YHR079C, strain IRE1 (second series), active compounds read low 0.975 | locus YHR094C, strain hxt1, active compounds read low 0.988 | locus YHR129C, strain ARP1, active compounds read low 0.987 | locus YHR142W, strain chs7, active compounds read low 0.98 | locus YHR200W, strain rpn10, active compounds read low 0.978 | locus YIL066C, strain RNR3, active compounds read low 0.974 | locus YIL073C, strain SPO22, active compounds read low 0.981 | locus YIL125W, strain kgd1, active compounds read low 0.998 | locus YIR030C, strain dcg1, active compounds read low 0.981 | locus YJL092W, strain hpr5, active compounds read low 0.986 | locus YJL095W, strain BCK1 (second series), active compounds read low 0.99 | locus YJL095W, strain BCK1, active compounds read low 0.971 | locus YJL115W, strain asf1, active compounds read low 0.984 | locus YJL129C, strain trk1, active compounds read low 0.996 | locus YJL134W, strain LCB3, active compounds read low 0.994 | locus YJL154C, strain vps35, active compounds read low 0.98 | locus YJL164C, strain tpk1, active compounds read low 0.993 | locus YJL166W, strain qcr8, active compounds read low 1 | locus YJL168C, strain set2, active compounds read low 0.984 | locus YJL187C, strain SWE1 (second series), active compounds read low 0.964 | locus YJL187C, strain SWE1, active compounds read low 0.988
